Outcome and AC50 data for 19 compounds are collected here from PubChem BioAssay (EPA / NIEHS).

SMILES strings stand for the structures. Calls of active or inactive are those of the source. Rule for the calls: active = hit-call score of the fitted dose curve at least 0.9, where 1 is the maximum; inactive = score below 0.9.

What all share (conditions): mRNA level, 48 h; actives raise or lower the signal
Read-out in assay [1]: Potassium channel subfamily K member 1 (KCNK1), KCNK1 (gene 3775)
The assay can be described thus: LTEA_HepaRG_KCNK1: Life Technologies and Expression Analysis (LTEA) Assay for Potassium channel subfamily K member 1 (KCNK1) using HepaRG (AID 2283511). Summed up: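 Human HepaRG cultures receive test chemicals for 48 h in 0.5% DMSO, top concentration 100 uM with half-log dilutions. Induction or suppression of KCNK1 mRNA relative to DMSO is derived by bidirectional fitting of qRT-PCR data.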

Read-out in assay [2]: Keratin 19 (KRT19), KRT19 (gene 3880)
Description: LTEA_HepaRG_KRT19: Life Technologies and Expression Analysis (LTEA) Assay for Keratin 19 (KRT19) using HepaRG (AID 2283512). Summed up:
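KRT19 transcript measured by TaqMan qRT-PCR, referenced to three housekeeping genes, after HepaRG cells received test chemicals for 48 h. Eight half-log concentrations, top 100 uM, 0.5% DMSO vehicle; increases and decreases both fitted.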

Read-out in assay [3]: JUN Transcription Factor, JUN (gene 3725)
The assay can be described thus: LTEA_HepaRG_JUN: Life Technologies and Expression Analysis (LTEA) Assay for JUN Transcription Factor using HepaRG (AID 2283513). In short, it runs like this: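 HepaRG, 48 h exposure, 8-pt half-log series top 100 uM, 0.5% DMSO, duplicate. JUN mRNA by qRT-PCR (Fluidigm), housekeeping-normalized (ACTB/GAPDH/POLR2A); bidirectional curve fit vs DMSO baseline.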

Read-out in assay [4]: Lipase C (LIPC), LIPC (gene 3990)
Description: LTEA_HepaRG_LIPC: Life Technologies and Expression Analysis (LTEA) Assay for Lipase C (LIPC) using HepaRG (AID 2283514). In short, it runs like this: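 In this multiplexed gene-expression screen, human HepaRG cultures received test chemicals for 48 h across eight concentrations with 100 uM highest, in duplicate. Values reflect LIPC mRNA induction or suppression versus DMSO vehicle, from normalized qRT-PCR.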

Read-out in assay [5]: Lipoprotein lipase (LPL), LPL (gene 4023)
Description: LTEA_HepaRG_LPL: Life Technologies and Expression Analysis (LTEA) Assay for Lipoprotein lipase (LPL) using HepaRG (AID 2283515). In short, it runs like this:
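Concentration-response testing used half-log steps from 100 uM in 0.5% DMSO on human HepaRG cells, 48 h, duplicate wells. Phenobarbital 1 mM served as induction control; LPL mRNA was normalized to ACTB, GAPDH, POLR2A.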

Read-out in assay [6]: MicroRNA 122 (MIR122), gene 406906
The assay can be described thus: LTEA_HepaRG_MIR122: Life Technologies and Expression Analysis (LTEA) Assay for MicroRNA 122 (MIR122) using HepaRG (AID 2283516). Note: the transcript read is the microRNA miR-122. In short, it runs like this: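 qRT-PCR read-out (TaqMan, Fluidigm array), normalized to three housekeeping genes; HepaRG cells dosed 48 h at 8 concentrations up to 100 uM in 0.5% DMSO, duplicate; gain or loss fitted against DMSO baseline.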

Read-out in assay [7]: matrix metalloproteinase-10 (MMP10), MMP10 (gene 4319)
The assay can be described thus: LTEA_HepaRG_MMP10: Life Technologies and Expression Analysis (LTEA) Assay for matrix metalloproteinase-10 (MMP10) using HepaRG (AID 2283517). In short, it runs like this:
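In differentiated HepaRG cultures kept in 0.5% DMSO, test chemicals act for 48 h over an eight-point range with a top dose of 100 uM. Expression is then quantified by TaqMan RT-PCR against ACTB, GAPDH and POLR2A.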

Read-out in assay [8]: MYC, MYC (gene 4609)
The assay can be described thus: LTEA_HepaRG_MYC: Life Technologies and Expression Analysis (LTEA) Assay for MYC using HepaRG (AID 2283518). Summed up:
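MYC transcript changes, up or down relative to 0.5% DMSO, from TaqMan qRT-PCR normalized to three housekeeping genes. Human HepaRG cultures received chemicals for 48 h at eight half-log concentrations up to 100 uM, in duplicate.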

Read-out in assay [9]: matrix metalloproteinase-3 (MMP3), MMP3 (gene 4314)
Description: LTEA_HepaRG_MMP3: Life Technologies and Expression Analysis (LTEA) Assay for matrix metalloproteinase-3 (MMP3) using HepaRG (AID 2283519). Summed up:
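Human liver HepaRG cultures received chemicals (top concentration 100 uM, 0.5% DMSO) for 48 h in duplicate. MMP3 mRNA induction or loss was then assessed via TaqMan qRT-PCR with housekeeping-gene normalisation.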

As to `c1ccc(C[n+]2cccc3ccccc32)cc1`, the compound was called inactive in assay [1], in assay [3], in assay [7] and in assay [9]. Further, the AC50 (usually the concentration giving half of the maximal activity seen) in assay [2] is 28.6 µM (active); in assay [4], 32 µM (active); in [5], 32.8 µM (active); in assay [6] it was 22.5 µM (active); in assay [8], 34.6 µM (active).

For `CC(C)(C)c1cc(/C=C2\SC(N)=NC2=O)cc(C(C)(C)C)c1O`, the call in assay [1], in assay [2] and in assay [5] was inactive. The AC50 is 94.3 µM (active) in assay [6], 49.9 µM (active) in assay [7], 28.9 µM (active) in assay [8] and 3.52 µM (active) in assay [9].

In the case of `CCCCCCCCCCCO`, the compound was called inactive in assay [1], in assay [2], in assay [4], in assay [5], in assay [6] and in assay [7]. Also, the call in [8] and in [9] was inactive.

Consider `CCCCCCCCCCCCO`, for which the call in assay [1], in assay [2], in assay [3], in assay [5], in assay [6] and in assay [8] was inactive. In assay [9], the outcome was inactive.

Consider `CC(C)(O)c1ccc(CNC(=O)c2cccnc2Oc2ccc3nonc3c2)cc1`, for which the call in [1], in assay [2], in [3], in assay [4], in assay [5] and in [6] was inactive. For the same compound, the compound was called inactive in assay [7], in assay [8] and in assay [9].

As to `CCN(Cc1cccc(S(=O)(=O)O)c1)c1ccc(C(=C2C=CC(=[N+](CC)Cc3cccc(S(=O)(=O)O)c3)C=C2)c2ccccc2S(=O)(=O)[O-])cc1`, the result in [1], in [2], in assay [5], in assay [6], in assay [7] and in assay [8] was inactive. For the same compound, in [9], the compound was called inactive.

Turning to `CN1C(=O)CC[C@H]1c1cccnc1`, the outcome in assay [1], in [2], in assay [4], in [5], in assay [6] and in assay [8] was inactive. For the same compound, the compound was called inactive in assay [9].

As to `CCOC(=O)O[C@H](C)OC(=O)c1ccc2c(c1)cc(C(=O)NC1CCN(C(C)C)CC1)n2Cc1cc(-c2ccc(Cl)s2)on1`, the outcome in [1], in assay [2], in [5], in assay [6], in [7] and in [8] was inactive. For the same compound, in assay [9], the AC50 was 47.2 µM (active).

Take `Cc1ccc(C(C)C)cc1`: the call in assay [1], in [2], in assay [3], in [4], in assay [5] and in [6] was inactive. Also, the call in [8] and in assay [9] was inactive.

Regarding `Oc1ccc2ccccc2c1`, the outcome in [1], in assay [2], in assay [4], in [5], in [6] and in assay [7] was inactive. For the same compound, the compound was called inactive in assay [8] and in [9].

Turning to `O=C(O)c1ccccc1C(=O)OCc1ccccc1`, the compound was called inactive in assay [1], in [2], in assay [3], in [5], in [6] and in assay [7]. Moreover, the compound was called inactive in assay [8] and in [9].

As for `CCN(CC)C(=O)c1cc(S(=O)(=O)Cc2ccccc2)c(N2CCC(c3ccccc3)CC2)cc1N(CC)CCN(C)C`, the compound was classed as inactive in [1], in assay [2], in assay [4], in [8] and in assay [9]. Moreover, the AC50 in assay [5] was 31.6 µM (active); in assay [6], 30.5 µM (active).

Take `Oc1ccccc1`: the outcome in assay [1], in assay [2], in [3], in assay [4], in [5] and in assay [6] was inactive. In addition, the call in [7], in [8] and in [9] was inactive.

Regarding `O=C1O[C@H]([C@@H](O)CO)C(O)=C1O`, the compound was called inactive in assay [1], in assay [5], in assay [6], in assay [7], in assay [8] and in assay [9].

As for `NC(=O)c1nc(-c2cccc(-c3cc(F)ccc3OCC(F)(F)C(F)(F)F)c2)n[nH]1`, the compound was classed as inactive in [1], in assay [5], in assay [6] and in assay [8]. Also, the concentration at half-maximal activity (AC50) in assay [2] was 12.1 µM (active); in assay [9] it was 5.48 µM (active).

In the case of `OC12N=C(c3ccccc3)SC1Cc1cc(Cl)ccc12` (configuration not stated), the compound was called inactive in assay [1] and in assay [9]. In addition, the AC50 in assay [2] was 16.5 µM (active); in assay [5], 1.52 µM (active); in assay [6] it was 12.1 µM (active); in [8] it was 16.1 µM (active).

With `Clc1ccccc1C(c1ccccc1)(c1ccccc1)n1ccnc1`, the compound was called inactive in [1] and in [9]. Also, the AC50 in [2] was 20.2 µM (active); in assay [3] it was 66 µM (active); in [5] it was 89.8 µM (active); in [6] it was 17.3 µM (active); in assay [7] it was 25.2 µM (active); in assay [8], 20.5 µM (active).

Turning to `COCC(C)OCC(C)OCC(C)O` (configuration not stated), the result in assay [1], in assay [2], in assay [5], in assay [6], in [7] and in [8] was inactive. Further, the result in assay [9] was inactive.

With `OCCO`, the result in assay [1], in [2], in assay [4], in assay [5], in assay [6] and in assay [7] was inactive. Further, the compound was classed as inactive in [8] and in assay [9].
